Screening data from PubChem.
The entries come from a sample that favours hits as a whole.
KDM5B inh: blocks human KDM5B histone demethylase activity; Q9UGL1; 220,000 tested, 2.6% active; Potency, µM (top dose mostly 57.7 µM), actives largely listed as inhibitors; KDM5B demethylase, FDH-coupled NADH fluorescence (FDH is formaldehyde dehydrogenase); active = well fitted inhibition curve with a large enough effect; also: 0% is about no effect; nearly all actives have a fitted effect of over 70% in size
Target sequence (Q9UGL1 whole entry, looked up): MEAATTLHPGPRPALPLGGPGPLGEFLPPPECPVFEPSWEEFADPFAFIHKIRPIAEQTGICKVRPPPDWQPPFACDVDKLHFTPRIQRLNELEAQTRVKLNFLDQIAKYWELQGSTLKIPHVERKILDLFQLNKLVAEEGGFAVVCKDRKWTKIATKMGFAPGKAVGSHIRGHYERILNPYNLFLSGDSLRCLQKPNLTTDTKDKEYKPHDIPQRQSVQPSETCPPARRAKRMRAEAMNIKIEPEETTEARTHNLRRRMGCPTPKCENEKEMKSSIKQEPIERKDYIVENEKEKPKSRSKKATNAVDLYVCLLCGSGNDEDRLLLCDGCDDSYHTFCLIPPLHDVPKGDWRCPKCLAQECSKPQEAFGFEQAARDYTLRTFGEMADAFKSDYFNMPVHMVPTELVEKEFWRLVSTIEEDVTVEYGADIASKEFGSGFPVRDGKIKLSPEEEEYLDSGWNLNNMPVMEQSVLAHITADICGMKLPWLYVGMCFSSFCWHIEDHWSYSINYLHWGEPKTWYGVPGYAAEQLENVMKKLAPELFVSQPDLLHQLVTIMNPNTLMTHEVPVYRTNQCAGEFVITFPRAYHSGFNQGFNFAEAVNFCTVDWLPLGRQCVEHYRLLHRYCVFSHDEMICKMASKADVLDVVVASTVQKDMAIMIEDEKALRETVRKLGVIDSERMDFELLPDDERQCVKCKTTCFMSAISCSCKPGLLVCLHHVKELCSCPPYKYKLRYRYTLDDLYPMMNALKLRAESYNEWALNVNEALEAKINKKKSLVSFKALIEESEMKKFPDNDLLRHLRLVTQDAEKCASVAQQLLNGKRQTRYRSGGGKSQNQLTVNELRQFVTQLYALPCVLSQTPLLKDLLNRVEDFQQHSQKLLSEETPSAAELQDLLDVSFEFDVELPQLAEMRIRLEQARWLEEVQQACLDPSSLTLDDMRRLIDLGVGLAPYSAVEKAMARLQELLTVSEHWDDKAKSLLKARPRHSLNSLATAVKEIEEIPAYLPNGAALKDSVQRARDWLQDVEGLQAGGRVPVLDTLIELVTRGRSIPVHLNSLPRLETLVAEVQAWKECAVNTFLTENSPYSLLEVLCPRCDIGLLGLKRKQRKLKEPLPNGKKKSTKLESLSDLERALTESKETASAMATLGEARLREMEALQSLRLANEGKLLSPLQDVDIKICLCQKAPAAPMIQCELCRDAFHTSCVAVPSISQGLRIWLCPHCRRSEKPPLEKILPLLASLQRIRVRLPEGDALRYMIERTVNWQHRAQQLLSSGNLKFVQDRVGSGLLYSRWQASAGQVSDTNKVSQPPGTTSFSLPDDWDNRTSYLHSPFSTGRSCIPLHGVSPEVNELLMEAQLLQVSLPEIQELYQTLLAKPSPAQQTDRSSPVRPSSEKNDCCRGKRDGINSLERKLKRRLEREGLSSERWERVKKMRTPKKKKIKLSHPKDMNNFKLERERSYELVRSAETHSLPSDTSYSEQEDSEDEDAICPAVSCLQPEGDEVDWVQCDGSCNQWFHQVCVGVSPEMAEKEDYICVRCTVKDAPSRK
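Compound dilutions met 200 nM (final) KDM5BΔAP for 10 min at room temperature before substrate addition. The substrate mix held 12.5 µM H3K4me3 with cofactors 25 µM α-ketoglutarate and 50 µM Fe²⁺. NADH signal gain over 30 min defined activity.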
* = called active by the depositor; i = inactive. Potency is read from the fitted curve at half-maximal effect.

SMILES	KDM5B inh
CN(C)CCNC(=O)c1nc2nc(-c3ccccc3)c(-c3ccc(Cl)cc3)cc2n1C	28µM*
N#Cc1ccc(-c2cccnc2)nc1SCC(=O)c1ccccc1	i
COc1cc(F)ccc1CN1CCCC2(Cc3ccccc3CNC2=O)C1 (stereo not given)	i
CCOC(=O)c1oc2cc(OCC(=O)OC(C)C)ccc2c(=O)c1-c1ccccc1OC	i
COc1cc(F)cc(-c2ccc(COc3ccc4c(cnn4CCC(=O)O)c3)cc2)c1	i
Cc1ccc(CN2CCCC3(COc4ccccc4C(=O)N3)C2)cc1 (stereo not given)	35µM*
Cc1ccc(-c2ccc3nnc(CNC(=O)c4cccc5[nH]ccc45)n3n2)cc1	i
CC(C)C(=O)Nc1nc2ccc(CCC(=O)NCc3ccccc3F)cc2s1	i
c1ccc(CNCCCn2ccnc2)cc1	i
Cc1cc(C)c(CNC(=O)c2nc(-c3ccccc3C#N)cc3c2ccn3C(C)C)c(=O)[nH]1	i
CN(Cc1ccc(F)cc1)C(=O)c1n[nH]c(=O)c2ccccc12	i
COc1ccc(C(=O)N2CC(Oc3ccc(-c4nc(-c5ccccc5)no4)cc3)C2)cc1	i
CCc1cccc(NC(=O)Cn2nc3c4cc(F)ccc4n(Cc4cccc(C)c4)cc-3c2=O)c1	i
CC1(C(=O)N2CCN(c3ccccn3)CC2)CCCCC(=O)N1 (stereo not given)	18µM*
CCc1cc(CC)n(-c2nc3c(c(=O)[nH]c(=O)n3C)n2Cc2ccccc2C)n1	i
CCc1noc(-c2cn(C3CCN(C(=O)Cc4ccc(Cl)cc4)CC3)nn2)n1	i
COc1ccc(-c2nc(C)nc3c2CN(C(=O)c2ccccn2)CC3)cc1	16µM*
CC(C)(C)c1ccc(/C=N/O)cc1	i
CCOC(=O)C1(Cc2ccc(OC)cc2)CCN(C(=O)CCc2ccccc2OC)CC1	i
C/C(=N/NC(=O)c1cccs1)c1ccc(-c2ccccc2)cc1	i
Cc1ccc(C(=O)NC(C)c2cccc(C(F)(F)F)c2)cn1 (stereo not given)	i
O=C(NC1CC1)C1CCN(C(=O)c2ccc(Cl)cc2Cl)CC1	i
O=C1Nc2ccccc2CCC1n1nc(-c2ccccc2Cl)ccc1=O (stereo not given)	i
Cc1cccc(Cn2c(SCC(O)CO)nc3c2c(=O)[nH]c(=O)n3C)c1 (stereo not given)	i
COCCN1C(=O)c2n[nH]c(-c3ccco3)c2C1c1ccc(OC)c(OC)c1 (stereo not given)	i
SMILES	KDM5B inh
CC(C)c1noc(-c2cccn3c(CNC(=O)c4ccc(F)cc4Cl)nnc23)n1	25µM*
C[N+](C)(CC#Cc1ccccc1)CC#Cc1ccccc1	i
O=C1CCCC2=C1C(c1ccsc1)CC(=O)N2c1ccccc1C(F)(F)F (stereo not given)	i
CC(C)c1ccc(NC(=O)N2CC[C@@H](CC(=O)O)[C@@H](CC3=NCCc4ccccc43)C2)cc1	i
COCCNC(=O)c1ccc(OC2CCN(C(=O)[C@@H](C)N)CC2)c(Cl)c1	i
CCC1(C(=O)NCc2cccc(F)c2)CCCCC(=O)N1 (stereo not given)	i
O=c1c(Cl)c(N2CCN(c3ccccc3)CC2)cnn1-c1nc2ccccc2s1	i
CC(C)CNC(=O)COC(=O)c1cc(=O)c2cc(Cl)ccc2o1	i
O=C(Cn1cccc1-c1nc(-c2ccccc2)no1)N1CCc2ccccc21	i
COCCCNc1nc2c([S+](=O)([O-])c3ccc(Br)cc3)nnn2c2ccccc12	i
Nc1nc(CN2CCN(C(=O)c3ccc(Cl)cc3)CC2)nc2ccccc12	i
Cc1oc2cc(OCC(=O)N(C)CCO)ccc2c(=O)c1Oc1ccccc1	i
Cc1ccccc1CC(=O)NCc1nnc2cc(-c3nc(C4CC4)no3)ccn12	28µM*
COc1ccc(C2=Nn3c(nnc3-c3cccc(F)c3)SC2)cc1	i
COc1cc(OC)cc(-c2cc3nc(C)c(CCC(=O)Nc4ccc(C(C)=O)cc4)c(C)n3n2)c1	i
NC(=O)CN1C(=O)CO[C@H]2CN(Cc3ccc(C(F)(F)F)cc3)C[C@H]21	i
N#CC1(NC(=O)CNc2ccc(-c3nnnn3C3CC3)cc2)CCCC1	i
O=C(CCN1c2ccccc2Sc2ccccc21)N1CCCC(c2nc(C3CCOCC3)no2)C1 (stereo not given)	25µM*
COCCn1cnc2ccc(OCc3ccc(Cl)cc3)nc2c1=O	i
Cc1noc(C)c1-c1cc(-c2cccc(CO)c2)cn2cncc12	35µM*
COc1ccc(S(=O)(=O)c2c(C)c(C)n(CC(C)C)c2NC(=O)C2CCCO2)cc1 (stereo not given)	i
CCOC(=O)c1ccc(Nc2c(C(=O)OCC)cnc3c(Cl)cccc23)cc1	i
COc1ccc(CC(=O)NC2CCN(c3cc(-c4ccc(OC)cc4)[nH]n3)CC2)cc1	i
CCc1cc(=O)n(Cc2cccnc2)c(N2CCOCC2)n1	i
O=c1c2nc(-c3ccncc3)ccc2ncn1-c1ccccc1	i
SMILES	KDM5B inh
COCc1nnc(NC(=O)Cn2ccc3c(Cl)cccc32)s1	i
CCOc1ccccc1C(=O)n1c(=O)oc2ccc(C(C)(C)C)cc21	i
Cc1ccc(-c2c(C)nn3c(N4CCN(C)CC4)cc(C)nc23)cc1	i
CCCCCc1ccc(C(=O)Oc2cccc(OC(=O)c3ccc(CCCCC)cc3)c2)cc1	i
Fc1ccc(-c2ccc3ncc(Nc4cc(F)cc(N5CCOCC5)c4)n3n2)cc1	i
CC(=O)N1C[C@@H]2CCCN3CCC[C@@H]([C@H]23)[C@H]1CCCC(=O)N1CCNC(=O)C1	i
Cc1ccc(C)c(CS(=O)Cc2cccc(C(F)(F)F)c2)c1 (stereo not given)	i
CC(=O)c1c(C)nn(C(C)CC(=O)N2CCc3c(nc(N)[nH]c3=O)C2)c1C (stereo not given)	i
Cc1ccccc1C(=O)Cn1c(=O)n(CCc2ccccc2)c(=O)c2sccc21	i
c1ccc(-c2cc(CC3(NCc4ccco4)COC3)no2)nc1	i
COC(=O)CNC(=O)c1nc(C(C)(C)C)c2ccccn12	126µM*
CN1CCOC[C@H]2CCN(C(=O)c3cccc4[nH]ccc34)C[C@H]21	25µM*
COc1ccc(-c2cc(-c3c(C)noc3C)c3cncn3c2)cc1	32µM*
O=C1CC2(C(=O)Nc3ccccc32)c2sc(C(=O)O)c(-c3ccccc3)c2N1 (stereo not given)	i
COc1ccc(-c2nc3cnccn3c2NCCC(=O)N2CCCCCC2)cc1	28µM*
CN(C)CCOc1ccccc1-c1ccc(C#N)cc1	32µM*
COc1ccc2nc(SCc3nc(-c4cccc(Cl)c4)no3)[nH]c2c1	i
Cc1n[nH]c(C)c1S(=O)(=O)N1CCC(=O)CC1	i
Cc1cc2c(-c3cccc(O)c3)nc(-c3c(C)noc3C)cc2[nH]1	i
O=C(NCc1ccc(Cl)nc1)c1cnn2c1CN(C(=O)c1cccnc1)CC2	i
O=C(NC1CCN(c2cc(-c3cccs3)[nH]n2)CC1)c1cc(Cl)ccc1F	i
CCn1ncc(CN2CCCCCNC(=O)CC2c2ccccc2)c1C (stereo not given)	i
O=C(NCc1ccc(Cl)nc1)c1cnn2c1CN(C(=O)c1ccccc1)CC2	i
CC(C)(C)c1cc(CC2(NCc3ccc(OC(F)(F)F)cc3)COC2)no1	i
Cc1nn(-c2ccc(F)cc2)c(Oc2ccccc2)c1CCC(=O)NCC1CCCO1 (stereo not given)	i
SMILES	KDM5B inh
O=C(Nc1ncc(-c2ccccc2)c2c1OCC2)c1cn[nH]c1	i
COc1ccc(CC(=O)N2CCc3nc(C(C)C)nc(-c4ccc(OC)cc4)c3CC2)cc1	i
C[C@@H](NC(=O)Nc1ccc(Cl)cc1)c1onc(-c2ccccc2)c1C(=O)O	i
Cc1ccc(CN2CC(C(=O)N3CCc4c(nc5cc(-c6ccccc6)[nH]n5c4=O)C3)CC2=O)cc1 (stereo not given)	22µM*
CCC(C(=O)NCc1nnc2c(-c3nc(C(C)C)no3)cccn12)c1ccccc1 (stereo not given)	13µM*
CCNC(=O)C1CCN(C(=O)c2ccc3nc(-c4ccccc4)cn3c2)C1 (stereo not given)	28µM*
C=CCn1c(SCc2coc(-c3ccc(Cl)cc3)n2)nnc1C1CCS(=O)(=O)C1 (stereo not given)	i
